Test results from PubChem BioAssay (NCATS).
Where “and” joins values, the source holds several entries; their conditions need not be identical. Equal entries are not always repeated. Records with an inconclusive call do not appear. Calls of active or inactive are those of the source. Calls come from the whole dose curve; as a rule, active = well fitted activation curve with a large enough effect in the signal ratio (not every such curve was filed as active); inconclusive = small, poorly fitted or top-dose-only effect, or a change in a side signal; inactive = flat fitted curve, though single readings scatter; the % refers to the signal ratio.

Experiment: qHTS assay for small molecule activators of the p53 signaling pathway (AID 651743); note: series mostly up to about 92 µM; % of control where 0% means no effect
Conditions: HCT-116 p53RE-bla, beta-lactamase FRET ratio, 16 h; activation: hits give high values
Excerpt: National Center for Advancing Translational Sciences [NCATS] NIH Chemical Genomics Center [NCGC] U.S. Environmental Protection Agency [EPA] National Institutes of Environmental Health Sciences [NIEHS] National Toxicology Program [NTP] Assay Overview: p53, a tumor suppressor protein, is activated following cellular insult, including DNA damage and other cellular stresses. The activation of p53 regulates cell fate by inducing DNA repair, cell cycle arrest, apoptosis, or cellular senescence. The activation of p53, therefore, is a good indicator of DNA damage and other cellular stresses. The CellSensor p53RE-bla HCT-116 cell line (Invitrogen) contains a stably integrated beta-lactamase reporter gene under control of the p53 response elements. The activation of the report gene under culture conditions can be detected by fluorescence intensity. This cell line can be used to screen chemicals in a 1536-well plate format and to identify agonists that activate p53 signaling pathway.
Assay Protocol Summary: The p53RE-bla cells were dispensed at 4,000 cells/5 ul/well in 1536-well black wall/clear bottom plates using a Multidrop dispenser. After the assay plates were incubated at a 37 C/5% CO2 incubator for 5 hours, 23 nL of compounds dissolved in DMSO, positive controls or DMSO only was transferred to the assay plate by a pin tool. The plates were incubated at 37 C for 16 hours. After 1 uL of LiveBLAzer B/G FRET substrate was added using a Flying Reagent Dispenser, the plates were incubated at room temperature for 2 hours, and fluorescence intensity was measured by an Envision plate reader.
With `Nc1ccc(-c2ccc(N)c(Cl)c2)cc1Cl` the activation was 14% (inactive) and 23.3% (inactive). In the case of `O=P(OCCCl)(OCCCl)OCCCl`, the activation is reported as -2.67% (inactive). In the case of `CCN(N=O)C(N)=O`, the activation is reported as 0.306% (inactive). In the case of `ClCC(Cl)CCl`, the activation is reported as 2.35% (inactive) and -2.96% (inactive). For `CC12CC1(C)C(=O)N(c1cc(Cl)cc(Cl)c1)C2=O` (stereo not given), the activation was 3.14% (inactive). In the case of `ClCCCCl`, the activation is reported as -3.64% (inactive). With `Cc1cc(N=Nc2ccccc2C)ccc1N` the activation was -4.82% (inactive) and -5.43% (inactive). With `CCOC(=O)CBr` the activation was -2.17% (inactive). With `BrCC(Br)C1CCC(Br)C(Br)C1` (stereo not given) the activation was -5.49% (inactive). For `C=CCc1cc(OC)c2c(c1)OCO2`, the activation was -0.222% (inactive). For `CN(C)c1ccc(N=Nc2ccccc2)cc1`, the activation was -7.04% (inactive). For `ClCc1ccccn1`, the activation was -0.689% (inactive) and -0.994% (inactive). For `C=CCCl`, the activation was -1.58% (inactive). For `Nc1cc(Cl)ccc1Cl`, the activation was -3.16% (inactive). With `C=CCO` the activation was -1.01% (inactive). With `Cc1cc(-c2ccc(N)c(C)c2)ccc1N` the activation was -1.87% (inactive) and -0.84% (inactive) and 2.36% (inactive). For `Cc1ccccc1[N+](=O)[O-]`, the activation was 1.69% (inactive). With `CCOS(C)(=O)=O` the activation was -2.6% (inactive). In the case of `CC(C)CON=O`, the activation is reported as -2.37% (inactive). With `O=C(O)c1cc(Cl)ccc1Cl` the activation was -4.12% (inactive). For `O=[N+]([O-])c1ccccc1O`, the activation was -2.01% (inactive). For `O=[N+]([O-])c1ccc(O)c([N+](=O)[O-])c1`, the activation was 9.63% (inactive). For `CN1CSC(=S)N(C)C1`, the activation was 0.178% (inactive) and -0.711% (inactive). For `NNC(N)=S`, the activation was -3.14% (inactive). With `CC(C)[N+](=O)[O-]` the activation was -2.67% (inactive). With `CN(C)C(=O)Nc1ccc(Cl)cc1` the activation was -1.85% (inactive) and -2.71% (inactive). For `C(CCOCC1CO1)COCC1CO1` (stereo not given), the activation was 15.9% (inactive). With `CSSC` the activation was -1.71% (inactive). In the case of `Nc1cc(Cl)ccc1O`, the activation is reported as -1.47% (inactive). In the case of `O=[N+]([O-])c1ccc2c3c(cccc13)CC2`, the activation is reported as -4.24% (inactive) and -1.29% (inactive). In the case of `CCC[N+](=O)[O-]`, the activation is reported as -0.809% (inactive). With `N#C/C(N)=C(/N)C#N` the activation was 1.55% (inactive). For `Cc1coc2c1CCC(C)C2` (stereo not given), the activation was -2.44% (inactive). For `Cc1cccc(N)c1C`, the activation was 12.1% (inactive). In the case of `Cc1ccc(N)cc1N`, the activation is reported as -3.51% (inactive) and -0.675% (inactive). With `S=c1[nH]c2ccccc2[nH]1` the activation was -4.45% (inactive). For `OCCCCO`, the activation was -4.12% (inactive). In the case of `Brc1ccc(Oc2ccc(Br)cc2Br)c(Br)c1`, the activation is reported as 2.43% (inactive). In the case of `CC(C)(C)C(O)(CCc1ccc(Cl)cc1)Cn1cncn1` (stereo not given), the activation is reported as -3.53% (inactive) and -2.93% (inactive). For `C[N+](=O)[O-]`, the activation was -0.263% (inactive).
